Reference: ChEMBL document CHEMBL1157539, “Thousands of chemical starting points for antimalarial lead identification” (Nature, 2010)

Columns and labels:
Assay type in all cases: functional
Plasmodium falciparum [1] = test: GSK_TCMDC: Inhibition of Plasmodium falciparum 3D7 in whole red blood cells, using parasite LDH activity as an index of growth. Test compounds present at 2uM
Plasmodium falciparum [2] = test: GSK_TCMDC: Inhibition of Plasmodium falciparum Dd2 in whole red blood cells, using parasite LDH activity as an index of growth. Test compounds present at 2uM
HepG2 = test: GSK_TCMDC: Percent inhibition of human HepG2 cell line. Test compounds present at 10uM.

Compound | Inhibition (Plasmodium falciparum [1]) [%] | Inhibition (Plasmodium falciparum [2]) [%] | Inhibition (HepG2) [%]
CC1(C)N=C(N)N=C(N)N1O.Cl | 93 | 1 | 7
COc1ccc2ncc(F)c(CCN3C4CCC3CC(NCc3cc5c(cn3)OCS5)C4)c2n1.Cl (configuration not stated) | 95 | 48 | 15
CCNc1cc(C(=O)N[C@@H](Cc2ccccc2)[C@H](O)CNC2CCC(C)(C)CC2)cc(N2CCCCS2(=O)=O)c1.Cl | 98 | 71 | 1
COc1ccc(C(=O)CCC(=O)N(Cc2ccc(-c3ccc(CNCCc4ccccc4)cn3)cc2)C(C)CN(C)C)cc1F.O=C(O)C(F)(F)F (configuration not stated) | 98 | 57 | 20
Cn1nc(-c2cccc(CNC3CCc4ccccc43)c2)c2cnc(NCCCN3CCCC3)nc21 (configuration not stated) | 99 | 15 | 29
Cc1cccc2nc(-c3ccc(-c4ccc(NC(=O)C(C)CN(C)C)cc4)s3)[nH]c12 (configuration not stated) | 100 | 98 | 23
CN1CCN(c2ccnc3ccc(NC(=O)N(C)c4ccc(Cl)c(Cl)c4)cc23)CC1 | 100 | 85 | 5
Cc1ccc(NC(=O)c2cnc(N3CCN(c4ccncc4)CC3)c(Cl)c2)cc1.O=C(O)C(F)(F)F | 94 | 24 | 25
CC(C)c1ccc(Nc2nc(NCCc3c[nH]cn3)nc(NCc3ccccc3)n2)cc1 | 98 | 2 | 1
CC(C)(C)c1ccc(NC(=O)c2cccc(CN3CCCN(Cc4cccc(C#N)c4)CC3)c2)cc1.O=C(O)C(F)(F)F | 97 | 12 | 39
N=C(NCCCCCCCCNC(=N)Nc1ccc(Cl)cc1)Nc1ccc(Cl)cc1 | 93 | 89 | 10
CC1(C)N=C(N)N=C(N)N1c1ccc(I)cc1.Cl | 92 | 1 | 16
CN(CCCCCNC(=O)/C=C/c1ccc(Cl)c(Cl)c1)CCc1c[nH]c2ccccc12 | 91 | 18 | 40
COc1ccc(NC(=O)CCNc2cc(C)nc(NCCc3ccc(F)cc3)n2)cc1.O=C(O)C(F)(F)F | 98 | 3 | 27
C(=C(c1cccs1)c1cccs1)c1ccc(CNC2CCN(Cc3ccccc3)CC2)cc1.Cl | 98 | 21 | 40
O=c1c2c([nH]c3cc(Cl)ccc13)CCCC2 | 96 | 73 | 33
Cl.NCC(=O)Nc1cccc(Nc2nccc(-c3c(-c4cccc(NC(=O)c5ccccc5)c4)nn4ccccc34)n2)c1 | 96 | 87 | 45
COC(=O)C1=CNC=C(C(=O)OC)C1c1ccc(Cl)c([N+](=O)[O-])c1 | 93 | 79 | 0
COc1cc(NC2CCCC(NCc3cn(S(=O)(=O)c4ccccc4)c4ccccc34)C2)nc2ccccc12 (configuration not stated) | 100 | 61 | 4
O=C(NCc1ccc(F)cc1)c1ccc(N2CCN(c3ccncc3)CC2)cn1.O=C(O)C(F)(F)F | 98 | 81 | 7
O=C(Nc1cccc(CN2CCCN(Cc3ncc[nH]3)CC2)c1)c1ccc(-c2ccccc2)cc1.O=C(O)C(F)(F)F | 100 | 56 | 23
COc1cc(C(=O)NC2CCc3ccccc32)cc(Cl)c1OC (configuration not stated) | 85 | 60 | 12
COc1ccc(C=Cc2cc(=N)c3ccccc3[nH]2)cc1Br | 100 | 88 | 55
COc1ccc(CCN(C)CCc2ccc(NC(=O)c3cccc4c(=O)c5ccccc5sc34)cc2)cc1 | 95 | 33 | 24
O=C(N[C@@H](Cc1ccccc1)C(=O)NC1CCCc2ccccc21)c1ccc(O)c(-c2ccc(Cl)c(Cl)c2)c1 (some centres not stated) | 97 | 99 | 0
O=[N+]([O-])c1ccc(C=NNc2nc3ccccc3[nH]2)cc1 | 100 | 98 | 11
Cc1ccc(NC(=O)N2CCCN(CCCCCNC(=O)/C=C/c3ccc(Cl)c(Cl)c3)CC2)cc1C | 100 | 4 | 62
c1ccc(CN2CCCN(c3ccc4c(c3)CCN(Cc3ccc(-c5ncc[nH]5)cc3)CC4)CC2)cc1 | 100 | 73 | 6
O=C(/C=C/c1ccc(Cl)c(Cl)c1)NCCCCCN1CCN(C(=O)Nc2ccc(C(F)(F)F)cc2)CC1 | 99 | 0 | 26
